According to PubChem BioAssay (NCATS):
Records with an inconclusive call do not appear. Active and inactive are the calls of the source. Calls come from the whole dose curve; as a rule, active = well fitted inhibition curve with a large enough effect; inconclusive = small, poorly fitted or top-dose-only effect; inactive = no such curve, though single readings can be large or run the other way.

These compounds were tested against Muscarinic acetylcholine receptor M1 (Rattus norvegicus) (UniProt P08482) (assay: qHTS Assay for Antagonists of Acetylcholine Muscarinic M1 Receptor: Measurement of IP-One Response (AID 944; note: nearly all actives have a fitted effect of over 75% in size)). Conditions: CHO-M1 cells, IP-One HTRF, antagonist mode; series mostly up to 46.1 µM; activity change, negative = inhibition: at the top concentration.
Muscarinic acetylcholine receptor M1 (Rattus norvegicus), sequence (P08482 whole entry, looked up): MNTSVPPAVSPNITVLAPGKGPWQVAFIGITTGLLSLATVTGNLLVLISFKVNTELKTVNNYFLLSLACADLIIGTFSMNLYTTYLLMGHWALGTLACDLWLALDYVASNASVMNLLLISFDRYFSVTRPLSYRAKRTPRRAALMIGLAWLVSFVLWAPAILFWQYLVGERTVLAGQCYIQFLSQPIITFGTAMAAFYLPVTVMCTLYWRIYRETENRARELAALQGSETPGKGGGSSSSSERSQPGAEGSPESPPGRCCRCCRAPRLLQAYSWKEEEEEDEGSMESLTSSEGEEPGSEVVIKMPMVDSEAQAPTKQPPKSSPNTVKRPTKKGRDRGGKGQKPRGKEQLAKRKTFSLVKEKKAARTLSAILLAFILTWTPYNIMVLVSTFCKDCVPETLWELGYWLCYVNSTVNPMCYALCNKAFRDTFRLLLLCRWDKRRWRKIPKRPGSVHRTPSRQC
From the text: NIH Molecular Libraries Screening Centers Network [MLSCN]
NIH Chemical Genomics Center [NCGC]
Acetylcholine muscarinic M1 receptor is a G-protein coupled receptor (GPCR) coupling to the Gq G protein. It is mainly expressed in brain and functionally related to the learning and memory processes. The agonists of this receptor have the potential for the treatment of Alzheimer's disease and cognitive impairments associated with Schizophrenia.
Upon an activation of the M1 receptor, phosholipase C (PLC) is activated to produce inositol 1,4,5-trisphosphate (IP3) and diacyl glycerol (DAG). The IP3 is very rapidly hydrolyzed to IP2, IP1 and then inositol by a series of enzymes and Ca2+ is quickly pumped back into ER by the calcium pump on the ER membrane, which effectively switches off the IP3 and Ca2+ signaling. For compound screen, the changes in intracellular free Ca2+ concentration can be measured by the fluorescence calcium dye such as Fura-2, Fluo-3 and Fluo-4 with a fluorescence kinetic plate reader. IP1 or total IPs including IP1, IP2 and IP3 are usually measured as an alternative method for assessing the function of Gq-coupled GPCRs. We have applied a time-resolved fluorescence based (TR-FRET) IP1 assay in which an IP1 specific antibody is used to detect the labeled IP1 tracer. When the cell lysate contains the elevated IP1, the TR-FRET between the labeled antibody and IP1 tracer is disrupted resulting in a reduction in the total signal. Since the TR-FRET is used, a homogenous assay with out cell wash and medium change is possible which also can be miniaturized into the high density format for HTS.
We have obtained a M1-CHO cell line transfected with rat acetylcholine M1 receptor and optimized this IP-One assay with this cell line for compound screening as a counter-screen assay for other Gq-coupled GPCRs.
NCGC Assay Protocol Summary:
The CHO-M1 (CHO-M1) cell line transfected with the rat acetylcholine muscarinic M1 receptor was obtained from American Type Culture Collection (ATCC). The cells were maintained in call culture flasks with F12 Kaighn's media (Invitrogen) supplemented with 10 % FBS, 100 units/ml penicillin, 100 ug/ml streptomycin and 250 ug/ml geneticin (Invitrogen) at 37C, 5 % CO2 in a humidified atmosphere. At 90-95 % confluence, the cells were then detached in 15 ml 0.25 % trypsin by 3 minutes incubation at 37C and centrifuged at 1000 RPM to remove the trypsin solution. The resulting cell pellet was resuspended in the cell freezing media containing 10 % DMSO (Invitrogen) at a density of 4 x 10^7 cells/ml. The aliquots of cells at 0.5 - 1 ml per vial were frozen down slowly at 1 degree C/min using a Cryo 1 degree C freezing container in the presence of isopropanol (Nalgene Nunc, Rochster, NY) overnight in a -80C freezer. The frozen cells were then transferred to liquid nitrogen for the storage up to one year.
The resuspended frozen cells were plated at 3 ul/well with 2000 cells in the black, tissue culture treated, clear bottom 1536-well plates. The cells were cultured at 37C, 5 % CO2 for overnight to allow the cells recovering from the frozen state. 20 nl/well of compound in DMSO solution was added to the assay plate and incubated for 10 min. Carbachol was prepared in stimulation buffer (10mM Hepes, 1mM CaCl2, 0.5 mM MgCl2, 4.2 mM KCl, 146 mM NaCl, 5.5 mM glucose 50mM LiCl 50mM pH7.4) which was added to the assay plate at 1 ul/well. After an incubation with carbachol at 37C, 5 % CO2 for 30 min, all the wells in the assay plate were added with 1 ul/well of d2 conjugated IP1 (d2-IP1) and 1 ul/well of Eu+ cryptate conjugated anti-IP1 antibody (Eu+-Ab), both from the IP-One kit (Cisbio USA., Inc.). After 10 min incubation at the room temperature, the assay plates were measured in the HTRF detection mode in ViewLux plate reader (Ex=337 nm. Em(1)=620 and Em(2)=665 nm)
1536-well assay protocol:
(1) 4 ul/well containing 2000 M1-CHO cells in 1536 tissue culture treated white plate
(3) Add 23 nl compound diluted in DMSO
[…]
Potency is the fitted concentration of half-maximal effect.

Compound | activity change, negative = inhibition | Potency
CCCn1cnc2c1c(=O)n(CCCCC(C)=O)c(=O)n2C | -36.3% (inactive) | –
C=Cc1c(C)c2cc3[nH]c(cc4nc(cc5nc(cc1[nH]2)C(C)=C5CCC(=O)O)C(CCC(=O)O)=C4C)c(C)c3C=C | -13.7% (inactive) | –
COc1ccc(Cl)cc1C(=O)NCCc1ccc(S(=O)(=O)NC(=O)NC2CCCCC2)cc1 | -44.8% (inactive) | –
CC1=C(CC(=O)O)c2cc(F)ccc2/C1=C\c1ccc(S(C)(=O)=O)cc1 | -13.8% (inactive) | –
CCCCCCCCCCCCCCCC(=O)NCCO | 3.59% (inactive) | –
NC(N)=NCCC[C@H](N)C(=O)O | -26.5% (inactive) | –
Nc1cc(=O)[nH]c(N)n1 | -49.7% (inactive) | –
C#CCN(C)Cc1ccccc1 | -15.6% (inactive) | –
CNCCCC1c2ccccc2C=Cc2ccccc21 | – | 0.398 µM (active)
NC(=O)c1ncn([C@@H]2O[C@H](CO)[C@@H](O)[C@H]2O)n1 | -32.8% (inactive) | –
CCN(CC)CCNC(=O)c1cc(Cl)c(N)cc1OC | -2.72% (inactive) | –
Cc1cc(N)c2ccccc2[n+]1CCCCCCCCCC[n+]1c(C)cc(N)c2ccccc21 | – | 2.24 µM (active)
N=c1c[n+](N2CCOCC2)[n-]o1 | -4.77% (inactive) | –
CC(C)C(=O)c1c(C(C)C)nn2ccccc12 | -18.7% (inactive) | –
OCc1cc(C(O)CNCCCCCCOCCCCc2ccccc2)ccc1O (stereo unspecified) | -44.7% (inactive) | –
C[C@]12C[C@H](O)[C@H]3[C@@H](CCC4=CC(=O)CC[C@@]43C)[C@@H]1CC[C@@H]2C(=O)CO | -36.2% (inactive) | –
